How the values were obtained:
Assay in all cases: PBM binding z-score (relative to random genomic background probes); higher = stronger binding; sequences stand for … in GC…GCGATTGACAGCGTAGAATGAAGG
[1] = system: FXR:RXRa (NR concentration 270 nM, RXRa partner concentration 90 nM)
Outline: (§1)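 Custom Agilent 4×180K protein-binding microarrays carried double-stranded probes, each with a 34-nt variable region. These regions held direct-repeat seeds, single-nucleotide variants, half-site ablations and random human genomic background sequences. Ligand-free nuclear receptor dimers were incubated on the arrays for 1 h, antibodies against each partner (one per run) detected binding, and scanned fluorescence was regression-normalized. Binding z-scores take the random background probes as reference.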

[2] = system: LXRa:RXRa (NR concentration 270 nM, RXRa partner concentration 90 nM)
Outline: as §1

[3] = system: LXRa homodimer (NR concentration 270 nM)
Outline: as §1

[4] = system: LXRb:RXRa (NR concentration 270 nM, RXRa partner concentration 90 nM)
Outline: as §1

[5] = system: LXRb homodimer (NR concentration 270 nM)
Outline: as §1

[6] = system: PPARa:RXRa (NR concentration 270 nM, RXRa partner concentration 90 nM)
Outline: as §1

[7] = system: PPARg:RXRa (NR concentration 180 nM, RXRa partner concentration 90 nM)
Outline: as §1

[8] = system: PPARg:RXRa 270nM:90nM, anti-RXR (NR concentration 270 nM, RXRa partner concentration 90 nM)
Outline: as §1

[9] = system: PPARg:RXRa 30nM:10nM, anti-RXR (NR concentration 30 nM, RXRa partner concentration 10 nM)
Outline: as §1

[10] = system: PPARg:RXRa 90nM:30nM, anti-RXR (NR concentration 90 nM, RXRa partner concentration 30 nM)
Outline: as §1

[11] = system: PPARg:RXRa DBDmut IVT, anti-RXR (DBD mutation: RXRa K156A/R161A, NR concentration 270 nM, RXRa partner concentration 90 nM)
Outline: as §1

[12] = system: PPARg:RXRa IVT, anti-PPARg (NR concentration 270 nM, RXRa partner concentration 90 nM)
Outline: as §1

[13] = system: PPARg DBDmut:RXRa IVT, anti-PPARg (DBD mutation: PPARg1 K132A/R137A, NR concentration 270 nM, RXRa partner concentration 90 nM)
Outline: as §1

[14] = system: PPARg DBDmut IVT, anti-PPARg (DBD mutation: PPARg1 K132A/R137A, NR concentration 270 nM)
Outline: as §1

[15] = system: PPARg homodimer (NR concentration 180 nM)
Outline: as §1

[16] = system: PXR:RXRa (NR concentration 270 nM, RXRa partner concentration 90 nM)
Outline: as §1

[17] = system: PXR homodimer (NR concentration 270 nM)
Outline: as §1

[18] = system: RARa:RXR (NR concentration 270 nM, RXRa partner concentration 90 nM)
Outline: as §1

[19] = system: RARa homodimer (NR concentration 270 nM)
Outline: as §1

[20] = system: RARb:RXRa (NR concentration 270 nM, RXRa partner concentration 90 nM)
Outline: as §1

Sequence | PBM binding z-score [1] | PBM binding z-score [2] | PBM binding z-score [3] | PBM binding z-score [4] | PBM binding z-score [5] | PBM binding z-score [6] | PBM binding z-score [7] | PBM binding z-score [8] | PBM binding z-score [9] | PBM binding z-score [10] | PBM binding z-score [11] | PBM binding z-score [12] | PBM binding z-score [13] | PBM binding z-score [14] | PBM binding z-score [15] | PBM binding z-score [16] | PBM binding z-score [17] | PBM binding z-score [18] | PBM binding z-score [19] | PBM binding z-score [20]
ATCTTTAGGTAAAGTTCAGTGAAAGATCGATAGA | 0.994 | 1.72 | 1.25 | 1.18 | 0.781 | 1.87 | 2.25 | 3.13 | 1.43 | 2.95 | 1.08 | 1.4 | 0.514 | 1.26 | 0.959 | 2.02 | 1.36 | 1.27 | 0.483 | 2.65
CTCGAAAGATCGGTTGAGGTGAGTATACGGATAA | 0.238 | -0.622 | -0.531 | -0.146 | -0.43 | 0.0167 | -0.0366 | -0.226 | -0.244 | -0.262 | -0.303 | 0.165 | 0.37 | 0.142 | -0.353 | -0.0362 | -0.0981 | 0.657 | -0.222 | 0.00694
CCTAGCAGGCCAATCTGGGTCACTAAAGGCTTGA | 0.156 | 0.884 | -0.513 | 0.511 | -0.766 | 2.87 | 1.97 | 1.83 | -0.068 | 0.891 | 4 | 4.94 | -0.0852 | -0.774 | 0.49 | 0.325 | -0.597 | 1.13 | -0.281 | 1.23
CGTCCAACGTCATAGGAGGTCAGTGAAGACAGAT | 1.79 | 2.71 | 0.999 | 1.63 | -0.234 | 2.09 | 0.683 | 0.77 | 0.184 | 0.231 | 0.0965 | 1.08 | 0.0644 | -0.0605 | 1.13 | 2.24 | 0.731 | 1.79 | 0.648 | 2.14
ACTATTAGTTGAGACTAGGGCAACCGATAGGTTG | -0.2 | -0.21 | -0.416 | -0.304 | 0.0178 | 0.296 | 0.679 | 0.33 | 0.227 | -0.101 | 1.02 | 2.46 | 0.767 | 0.914 | -0.0941 | -0.323 | -0.0618 | -0.0584 | 0.518 | 0.583
GCGACTGGGGCATCAGCAGGTTAACATAACTTAA | -0.169 | -0.338 | -0.456 | 1.01 | -0.643 | 1.27 | 1.18 | 1.16 | 0.116 | 0.609 | 3.98 | 3.26 | -0.488 | -1.04 | 0.292 | 0.289 | -0.239 | 0.486 | -0.18 | 0.898
TCTTGTAGTTCAACAGGAGGTTAAGAAAGATCGA | 1.51 | 2.8 | 1 | 1.78 | 0.269 | 2.44 | 0.0566 | 1.66 | 2.29 | 1.89 | 1.24 | 0.804 | 0.436 | -0.0772 | 1.16 | 3 | 0.574 | 2.75 | 0.938 | 2.56
CATACAGGGGCAGCTAGGCCAGAGTAGGGACGGC | -0.362 | -0.459 | -0.661 | -0.557 | -0.608 | -0.483 | 0.23 | -0.457 | -0.311 | -0.744 | -0.41 | 0.399 | -0.422 | -0.72 | -0.555 | -0.802 | -0.878 | -0.828 | 0.188 | 1.17
TCTATTAGTTCATTAGGGCAACCGAAACAGCGGA | 1.12 | 1.73 | 1.56 | 1.29 | 1.34 | 2.47 | 1.21 | 2.92 | 3.81 | 3.34 | 2.92 | 2.95 | 1.5 | 1.13 | 1.3 | 1.75 | 1.7 | 1.2 | 1.45 | 2.64
ATCTCTAGGTAAAGAAAGTTCAGTGAATGCAAAT | 0.762 | 4.7 | 1.94 | 1.58 | 0.904 | 1.38 | 0.409 | 0.933 | 0.542 | 0.768 | 2 | 1.69 | 1.32 | 0.83 | 1.41 | 2.68 | 1.68 | 1.42 | 1.41 | 1.82
CCTTACGGGTCACTGACAGGCTATAGCATTTGGA | 4.95 | 3.52 | -0.0559 | 3.1 | -0.0175 | 4.91 | 3.88 | 4.36 | 1.54 | 2.83 | 3.84 | 3.67 | 0.647 | -0.225 | 2.27 | 2.94 | -0.147 | 3.69 | 0.758 | 3.76
AGAATGAGGTTACCAAAGATTAGGGAAACGCTTG | 1.75 | 4.54 | -0.368 | 1.72 | -0.268 | 3.31 | 2.43 | 2.72 | 1.12 | 1.93 | 4.05 | 3.59 | 1.65 | 0.534 | 0.398 | 1.15 | -0.168 | 1.88 | 0.039 | 2.06
AGAATGAGGCTATTAAGATCAGGGAATTGCGGTC | -0.289 | -0.438 | -0.31 | -0.728 | -0.68 | -0.226 | 0.441 | -0.417 | -0.0887 | -0.313 | 0.775 | 0.484 | 0.528 | -0.351 | -0.817 | -0.436 | -0.252 | -0.197 | -0.295 | 0.119
